Test [1] addresses Sentrin-specific protease 8 (Homo sapiens) (UniProt Q96LD8). Description: human SENP8 peptidase blockers, hit retest – biochemical, luminescence, single concentration, confirmation (AID 488912;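 active means mean inhibition across replicates above about 50%, limit read from the data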). The following applies: Recombinant SENP8, Z-RLRGG-aminoluciferin luminescence, 60 min; at 12.5 µM; active compounds read high.
Test [2] has as its target Sentrin-specific protease 6 (Homo sapiens) (UniProt Q9GZR1). Description: inhibition of human SENP6 catalytic domain – biochemical, luminescence, single concentration, confirmation (AID 488915). The settings on record: recombinant SENP6, Z-RLRGG-aminoluciferin luminescence; at 12.5 µM; active compounds read high.
Test [3] concerns the target Sentrin-specific protease 7 (Homo sapiens) (UniProt Q9BQF6). Description: human SENP7 peptidase blockers, hit retest – biochemical, luminescence, single concentration, confirmation (AID 488917). The following applies: recombinant SENP7, Z-RLRGG-aminoluciferin luminescence, 40 min; at 12.5 µM; active compounds read high.
The next test addresses Caspase-3 (Homo sapiens) (UniProt P42574). In words: human caspase-3 activity blockade, out-of-family – biochemical, single concentration, selectivity assay for SENP inhibitor project, confirmation (AID 488918;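 active means mean inhibition above about 50%, limit read from the data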;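 further: plate controls were enzyme with DMSO for no effect and wells without caspase-3 for full effect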). The settings on record: purified caspase-3, Z-DEVD-aminoluciferin luminescence, 60 min; at 12.5 µM; active compounds read high.
Test [4] is described as follows: Ultra-Glo luciferase signal interference – biochemical, single concentration, SENP8 reaction pre-completed, artefact control for SENP inhibitor project, confirmation (AID 488919;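 active means mean inhibition above about 50% when retested at one dose, limit read from the data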;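 further: plate controls were DMSO wells with completed reaction for no effect and substrate without enzyme for full effect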). The settings on record: Pre-incubated SENP8/Z-RLRGG-aminoluciferin, luciferase luminescence interference; at 12.5 µM; active compounds read high.
Test [5] can be described thus: apoptosome-driven caspase-3 activation blockers – biochemical, fluorescence, DEVD-Rh110, 20 µM, confirmation (AID 504614;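 active means mean inhibition of at least 40% at 20 µM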;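 further: plate controls were DMSO wells for no effect and DEVD-CHO caspase inhibitor control wells for full effect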). The following applies: reconstituted apoptosome, caspase-3 DEVD-Rh110 fluorescence; at 20 µM; active compounds read high.
Test [6] in a line: detection-step artefacts after completed caspase reaction – biochemical, fluorescence, Rh110, 20 µM, artefact control for Apaf-1 inhibitor project, confirmation (AID 504615;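 active means signal rise of 40% or more at 20 µM, treated as a fluorescence artifact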). The following applies: quenched caspase reaction, at 20 µM, active compounds read high.

The other results are listed elsewhere or left out. A number with no mark means an inactive call. Calls of active or inactive are those of the source.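 How the source made its calls, unless noted: active means mean inhibition above about 50% in the one-dose retest (limit read from the data); inactive means the rest.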

Caspase-3 (Homo sapiens), sequence (P42574 28-227 limits assumed): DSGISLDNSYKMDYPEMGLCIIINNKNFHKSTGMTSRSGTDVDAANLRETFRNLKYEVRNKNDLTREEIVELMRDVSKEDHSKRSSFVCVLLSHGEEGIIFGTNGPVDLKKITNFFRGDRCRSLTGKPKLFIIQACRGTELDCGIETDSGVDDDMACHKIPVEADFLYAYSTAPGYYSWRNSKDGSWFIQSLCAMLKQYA
Sentrin-specific protease 7 (Homo sapiens), sequence (Q9BQF6 706-1050 limits assumed): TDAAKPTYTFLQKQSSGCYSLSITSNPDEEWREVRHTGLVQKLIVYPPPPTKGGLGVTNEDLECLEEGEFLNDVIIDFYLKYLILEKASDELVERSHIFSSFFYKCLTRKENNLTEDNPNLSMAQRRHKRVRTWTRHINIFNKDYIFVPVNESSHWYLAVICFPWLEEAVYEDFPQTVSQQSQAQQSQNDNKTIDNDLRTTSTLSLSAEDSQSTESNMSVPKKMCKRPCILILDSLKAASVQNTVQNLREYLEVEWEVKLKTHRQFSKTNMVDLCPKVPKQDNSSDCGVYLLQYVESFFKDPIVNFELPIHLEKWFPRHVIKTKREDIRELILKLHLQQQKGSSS
Sentrin-specific protease 6 (Homo sapiens), sequence (Q9GZR1 628-1112 limits assumed): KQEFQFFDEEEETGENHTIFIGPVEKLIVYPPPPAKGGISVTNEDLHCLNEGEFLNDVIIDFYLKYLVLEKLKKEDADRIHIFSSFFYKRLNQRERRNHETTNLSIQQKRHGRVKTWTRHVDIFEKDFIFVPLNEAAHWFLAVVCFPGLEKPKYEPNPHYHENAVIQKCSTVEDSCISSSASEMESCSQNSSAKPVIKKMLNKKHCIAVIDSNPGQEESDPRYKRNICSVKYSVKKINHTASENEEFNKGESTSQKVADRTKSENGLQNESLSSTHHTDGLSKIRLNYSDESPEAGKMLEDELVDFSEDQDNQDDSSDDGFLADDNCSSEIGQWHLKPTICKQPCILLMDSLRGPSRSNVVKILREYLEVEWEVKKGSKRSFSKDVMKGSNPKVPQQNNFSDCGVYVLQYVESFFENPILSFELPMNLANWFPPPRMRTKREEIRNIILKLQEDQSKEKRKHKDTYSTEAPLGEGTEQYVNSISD
Sentrin-specific protease 8 (Homo sapiens), sequence (Q96LD8 whole entry, looked up, the tested form may be a part): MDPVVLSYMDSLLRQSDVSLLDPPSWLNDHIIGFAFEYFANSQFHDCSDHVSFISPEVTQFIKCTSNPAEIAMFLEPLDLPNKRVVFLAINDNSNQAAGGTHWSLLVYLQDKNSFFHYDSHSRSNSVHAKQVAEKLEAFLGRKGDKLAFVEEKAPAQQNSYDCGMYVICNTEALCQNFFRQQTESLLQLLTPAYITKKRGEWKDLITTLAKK

For the compound `FC(F)(F)c1ccnc(Oc2ccc(C3=NCCS3)cc2)c1`, the inhibition – broadly, the change of the read-out against control, counted positive when it falls – was 36.3% in test [1]; 42.8% in test [2]; 53.1% (active) in test [3]; 29.9% with Caspase-3 (Homo sapiens); 17% in test [4].
For `Oc1ccc(N=Cc2sc3ccccc3c2Cl)cc1`, the inhibition is -10.7% in test [1]; -2.2% in test [2]; 49.3% in test [3]; 1.9% in the test with Caspase-3 (Homo sapiens); 20.8% in test [4]; 14.4% in test [5]. Also, the activation (fluorescence interference) in test [6] is 5.12%.
`O=C(c1cnn2ccccc12)N1CCc2ccccc21`: the inhibition was 36.7% in test [1]; 39.6% in test [2]; 78.5% (active) in test [3]; 74% (active) in the test with Caspase-3 (Homo sapiens); 61.4% (active) in test [4].
As to `Cc1ccc(C(=O)N/N=C\c2cc(Br)c(Br)o2)cn1`, the inhibition is 3.5% in test [1]; 12.7% in test [2]; 8.1% in test [3]; 12.1% with Caspase-3 (Homo sapiens); -0.7% in test [4]; 4.66% in test [5]. Besides, the activation (fluorescence interference) in test [6] is -11.2%.
On to `COc1ccc(Cc2nnc(SCC(=O)c3cccc([N+](=O)[O-])c3)n2C)cc1`, for which the inhibition in test [1] is -3.9%; in test [2] it was 1.7%; in test [3], 6.9%; with Caspase-3 (Homo sapiens) it was 4.6%; in test [4] it was -2.3%.
In the same order, the values of `COC(=O)c1sc(NC(=O)c2ccc(OC)cc2OC)nc1C` are 56.9% (active), 34.4%, 22.1%, 66.4% (active) and -5.6%.
Regarding `Fc1ccccc1-c1cc2cc3c(cc2cn1)OCO3`, the inhibition in test [1] is 49.5%; in test [2], 79.9% (active); in test [3], 79.1% (active); in the test with Caspase-3 (Homo sapiens) it was 51.6% (active); in test [4] it was 7.4%.
On the same counts, the results for `CCN1CC=C2C(C#N)=C(N)C(C#N)(C#N)[C@H](c3ccoc3)[C@H]2C1` are -12.3%, -5.5%, -13.6%, 1.7% and -10.5%.
In the same order, the values of `COc1ccccc1-c1nnc(-c2ccc(F)cc2)o1` are 33.8%, 38.6%, 73.8% (active), 66.2% (active) and 60.3% (active).
On the same counts, the results for `CCCc1cc(=O)oc2c(C)c(OCC(=O)Nc3ccccn3)ccc12` are 18.2%, 14.4%, 23.3%, 39.2% and 11.8%.
As for `c1ccc(Nc2nc(-c3ccncc3)cs2)nc1`, the inhibition in test [1] was 84.9% (active); in test [2], 85.1% (active); in test [3] it was 97.3% (active); with Caspase-3 (Homo sapiens), 84% (active); in test [4] it was 45.3%.
In the same order, the values of `O=C(OCc1ccccc1F)c1ccc2c(c1)OCCO2` are 87.8% (active), 88.5% (active), 98.8% (active), 74.5% (active) and 78.6% (active).
In the case of `Cc1cccc(-c2noc(-c3ccc(F)cc3)n2)c1`, the inhibition is 63.5% (active) in test [1]; 69.8% (active) in test [2]; 89.5% (active) in test [3]; 80.6% (active) in the test with Caspase-3 (Homo sapiens); 61.4% (active) in test [4].
Consider `Cc1cccc(Nc2nc(-c3ccccc3)cs2)n1`, for which the inhibition in test [1] was -7.1%; in test [2], 91.5% (active); in test [3] it was 99.9% (active); with Caspase-3 (Homo sapiens), 67.1% (active); in test [4], 49.5%.
Regarding `Cc1[nH][nH]c(=O)c1C(c1ccc(-c2ccc(Cl)cc2)o1)c1c(C)[nH][nH]c1=O`, the inhibition in test [1] is -6.8%; in test [2], 16%; in test [3] it was 2.9%; in the test with Caspase-3 (Homo sapiens), 7.2%; in test [4] it was 1.7%; in test [5] it was 18%. In test [6], the activation (fluorescence interference) is -1.73%.
`O=C(Nc1cc2ccccc2oc1=O)C1CCCCC1`: the inhibition in test [1] was 8.2%; in test [2] it was 4.9%; in test [3], 19.1%; in the test with Caspase-3 (Homo sapiens), 20.1%; in test [4], 3.7%.
With `CCOC(=O)c1sc(NC(=O)c2ccncc2)nc1C`, the inhibition in test [1] was 0.5%; in test [2], 74.8% (active); in test [3], 90.8% (active); with Caspase-3 (Homo sapiens), 84.4% (active); in test [4], 20%.
`O=C(OC1CCOC1=O)c1ccc(-c2nc3ccccc3s2)s1` (stereo not drawn): the inhibition was 92.5% (active) in test [1]; 95.8% (active) in test [2]; 100% (active) in test [3]; 96.3% (active) with Caspase-3 (Homo sapiens); 83.8% (active) in test [4].
In the same order, the values of `Brc1ccccc1C1Nc2cccc3cccc(c23)N1` are -7.3%, 3.3%, -9.3%, 1.1% and 3.4%.
On the same counts, the results for `O=C(N/N=C/c1cccnc1)c1cc2ccccc2cc1O` are 25.3%, 22.6%, 72.3% (active), 61.6% (active) and 53.8% (active).
For `Cc1ccc(/C=N/NC(=O)c2cc3ccccc3cc2O)o1`, the inhibition in test [1] is 67% (active); in test [2] it was 65.9% (active); in test [3], 89.2% (active); with Caspase-3 (Homo sapiens), 76.8% (active); in test [4], 77.6% (active).
With `O=C(O)/C=C/C(=O)NNc1ccc([N+](=O)[O-])cc1`, the inhibition in test [1] was 67.5% (active); in test [2], 65.4% (active); in test [3] it was 92.5% (active); in the test with Caspase-3 (Homo sapiens), 88.6% (active); in test [4] it was 79.3% (active).
With `Nc1ncc(-c2cc3ccccc3oc2=O)s1`, the inhibition is 92.7% (active) in test [1]; 92.8% (active) in test [2]; 102% (active) in test [3]; 94.6% (active) with Caspase-3 (Homo sapiens); 91.7% (active) in test [4].
Regarding `C/C(=N\NC(=O)CNc1cccc2ccccc12)c1ccc(Br)s1`, the inhibition was -9.7% in test [1]; -9.8% in test [2]; -3.4% in test [3]; -2.4% with Caspase-3 (Homo sapiens); -7.4% in test [4]; 13.9% in test [5]. In test [6], the activation (fluorescence interference) was 3.87%.

These data come from PubChem BioAssay.
